# Measured values: the supplement of paper PMC6555819
# Legend:
# Test in all cases: PBM binding z-score (relative to random genomic background probes); higher = stronger binding; sequences stand for … in GC…GCGATTGACAGCGTAGAATGAAGG
# [1] = test system: PPARg:RXRa DBDmut IVT, anti-RXR (DBD mutation: RXRa K156A/R161A, NR concentration 270 nM, RXRa partner concentration 90 nM)
# How it was run: (§1)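 Binding z-scores were set against random background probes. The data came from custom Agilent 4×180K protein-binding microarrays carrying double-stranded probes with 34-nt variable regions, incubated 1 h with ligand-free nuclear receptor dimers. Partner-specific antibodies detected binding, and scanned fluorescence was regression-normalized.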
# [2] = test system: PPARg:RXRa IVT, anti-PPARg (NR concentration 270 nM, RXRa partner concentration 90 nM)
# How it was run: as §1
# [3] = test system: PPARg DBDmut:RXRa IVT, anti-PPARg (DBD mutation: PPARg1 K132A/R137A, NR concentration 270 nM, RXRa partner concentration 90 nM)
# How it was run: as §1
# [4] = test system: PPARg DBDmut IVT, anti-PPARg (DBD mutation: PPARg1 K132A/R137A, NR concentration 270 nM)
# How it was run: as §1
# [5] = test system: PPARg homodimer (NR concentration 180 nM)
# How it was run: as §1
# [6] = test system: PXR:RXRa (NR concentration 270 nM, RXRa partner concentration 90 nM)
# How it was run: as §1
# [7] = test system: PXR homodimer (NR concentration 270 nM)
# How it was run: as §1
# [8] = test system: RARa:RXR (NR concentration 270 nM, RXRa partner concentration 90 nM)
# How it was run: as §1
# [9] = test system: RARa homodimer (NR concentration 270 nM)
# How it was run: as §1
# [10] = test system: RARb:RXRa (NR concentration 270 nM, RXRa partner concentration 90 nM)
# How it was run: as §1
Sequence,PBM binding z-score [1],PBM binding z-score [2],PBM binding z-score [3],PBM binding z-score [4],PBM binding z-score [5],PBM binding z-score [6],PBM binding z-score [7],PBM binding z-score [8],PBM binding z-score [9],PBM binding z-score [10]
ACTAGTTGGTCAGCTGCGGTCACACACAATTCGG,1.11,1.54,0.929,0.572,0.275,1.27,0.281,1.42,0.564,2.26
CTGGAAAGGTCGGTTGAGGTGAGTATACGGATAA,-0.117,0.957,-0.556,0.0614,0.799,3.21,-0.0647,2.05,0.351,2.89
CCAACTGGGCCATCAGGTCATTGATATCAACGTT,5.15,4.92,-0.74,0.0786,1.32,1.59,0.906,1.67,0.182,2.05
ATCTCTAGGTAAAGTTGAGTGAAAGATCGATAGA,2.32,2.1,0.815,1.27,0.789,-0.222,0.345,0.0645,0.741,0.652
CCTACTGGGCCTTCAGGTCATTGATATCAACGTT,2.17,2.64,0.207,0.0216,1.5,1.47,0.552,1.5,-0.361,1.7
ACTATTAGTTGACTTAGGGCACCCGATACGACGC,0.28,0.339,1.12,1.59,0.282,-0.159,0.392,0.226,1.18,0.663
GCTAACAGGCCATTTGGGTCACTCAATGACGGGC,1.61,1.82,-0.246,-0.627,0.24,0.795,0.0442,1.03,-0.111,1.81
AGAACGAGGGCACGCTGTGTTGATAGCAGAGTAG,4.43,3.96,0.394,-0.216,-0.372,0.28,-0.446,0.799,-0.803,2.39
CGTCCCAGGTCAGCAGGTCAGTGAAAGCGACGTG,1.69,2.71,-0.717,-0.861,1.2,2.16,-0.206,3.19,0.0121,4.12
CGATCTAGGTCAGAACAGGACAGTGAAGGATGAT,6.87,6.77,1.59,1.33,0.826,0.571,-0.0995,1.13,0.466,2.66
CCGACTGGGCCAAAGGTTACCATACTCAGTACGA,3.77,5.5,0.219,-0.431,1.31,1.75,-0.189,3.1,0.224,2.22
CATAGTTGGTCAGGAGGTCACACACCGGATATGA,1.15,3.71,1.32,0.996,3.84,4.52,1.13,5.4,1.99,3.73
CTCGAGAGGTCGGTTGAGGTGAGTATACGGATAA,0.581,0.606,-0.792,-0.363,0.728,3.5,0.389,2.64,-0.682,2.05
CACGAAAGGTCGGTTGAGGTGAGTATACGGATAA,0.197,1.19,1.19,0.977,1.22,3.42,0.224,2.96,0.255,3.18
CTACAAAGGTGAACAAGGTCGTTGATTACTATTC,3.31,3.77,0.982,0.418,1.57,3.89,2.18,3.61,0.686,3.63
CCTGCTAGGTCAATGGTCAGCTATAGCAGCTCGC,4.67,3.79,-0.186,-0.414,1.14,0.849,-0.745,1.57,-0.658,3.75
TCATATATGTAAAGGTGAAAGTCGAACGATATGA,1.83,1.99,1.26,0.868,0.62,0.981,-0.319,1.78,0.741,1.96
AGAACTAGGGCACGCTGAGTTGATAGCAGAGTAG,8.03,7.98,3.17,2.05,0.0464,0.214,-0.312,-0.11,-0.599,1.58
GCTCGGAGGACAAGGTCGGAGCTTTGTCCGTAGA,-1.06,-0.138,-1.21,-1.93,-0.925,-0.155,-0.823,0.146,-1.12,1.59
CCTAGCAGGCCAATCTGGGTAACTCAAGGCTTGA,2.34,2.01,-1.19,-0.9,-0.78,-0.754,-0.707,-0.329,-0.678,-0.071
CCTACTGGCCCATCAGGTCATTGATATCAACGTT,-0.199,1.1,-0.917,0.381,1.47,1.61,0.678,1.83,0.604,1.71
TCGAGTAGGTTACCAATGGGGCTTTCAGCTTTCT,3.39,2.45,-0.964,0.0286,-0.411,-0.0679,-0.767,-0.0921,-1.47,0.762
TATAGAGGGTCAAAGGCCAGAGTACGAATGTCGA,2.58,4.43,0.901,0.741,2.2,3.62,0.282,5.1,1.12,4.11
CCGACTGGGGCATAAGGTTATCATAAGCCAGCCC,2.88,3.27,-0.987,-0.567,1.33,0.386,0.0103,1.34,-0.22,1.32
AGAATGAGGTTTAGATCAGGGAAACAGAATACAT,-0.558,-0.176,0.757,0.896,-0.0172,-0.27,-0.0808,-0.0668,0.721,-0.105

Sequence,PBM binding z-score [1],PBM binding z-score [2],PBM binding z-score [3],PBM binding z-score [4],PBM binding z-score [5],PBM binding z-score [6],PBM binding z-score [7],PBM binding z-score [8],PBM binding z-score [9],PBM binding z-score [10]
CAAACTAGGTCACAGAGGTCAGAGTCCGTGCGTA,8.64,9.29,2.49,1.4,4.05,5.59,7.79,5.97,1.84,5.11
CTCGAAAGGTCGGTTGAGGCGAGTATACGGATAA,-0.316,0.197,0.246,-0.285,0.331,1.17,-0.214,2,-0.443,2.66
AGAATGAGGTTAAGATCAGGGGAACAGAATACAT,3.34,2.63,1.57,0.78,1.05,1.43,0.765,2.02,0.798,1.95
ATCGAAAGGTCGACGAGGTGATTATACACCGTTT,0.604,1.86,1.29,0.577,1.31,3.32,1.07,3.76,0.346,3.78
CCAGACAGGTGAGAAGGTAACTCAACCTCGATTA,1.22,0.742,0.229,-0.571,1.06,0.207,0.428,0.706,0.916,0.619
ATCGCTAGGTAACCAAGTTCAGTGAATGCCGAAC,-0.05,0.465,-0.411,-0.436,-0.86,1.57,1.12,0.267,-0.716,0.753
GCTGCTAGGTCAGGTTGGTCAGGTAACGGGTACG,2.86,2.24,-0.63,-0.722,0.641,0.475,-0.529,0.834,-0.052,3.15
CCGACTAGGGCAAAGGTTACCATACTCAGTACGA,5.49,6.42,0.866,0.896,2.04,2.23,-0.079,3.59,0.449,2.85
TCATATAGGTAGAAGGTGAAAGTCGGTGTGGTAA,3.5,2.69,1.46,0.808,1.59,0.746,0.482,1.17,1.42,1.08
CCGGACAGGTGAGAAGGTAACTCAGCCTCGATTA,1.04,0.612,-0.39,-1.64,0.569,-0.415,-0.227,-0.262,0.0296,0.711
CTACCAAGGTGAACAGGGTCGTTGATTACTATTC,1.92,2.88,0.525,0.178,0.785,1.89,0.796,2.11,0.321,1.75
GCTCGGAGGACAAGGTCAAAGCTTTGTCCGTAGA,0.217,2.07,-1.59,-1.02,1.34,3.51,0.43,3.77,-0.688,4.08
AGTCAAAGTTCAGGACGAGGAAACGTAAAGCACG,-0.351,1.46,0.63,0.55,1.71,2.42,0.845,2.26,-0.0138,4.25
CGTGAAAGTTCAAGGTAACGTAACAGAAAGCAGC,0.31,1.59,1.08,0.978,2.81,4.03,2.44,3.46,0.962,4.93
CCTTGCGGGTCACTCCAGGTTATAGCATCGGAGT,4.56,4.95,0.399,0.356,1.54,4.59,0.258,3.14,0.115,3.11
TCTGCTATGTCAGTTGGTCAGCTAACGAGCTGCC,0.621,0.807,-0.394,0.0922,-0.53,-0.0982,-1.36,-0.0374,-1.02,0.481
ATCGACAGGTCGTGAGGTGAGTATACAGAAAGGC,-0.42,0.86,-0.374,-0.491,0.776,0.904,0.267,1.86,0.537,1.88
GCTGGTAGATCAAGGTTAAGAAAGACTAAGCTAA,-0.391,0.232,-0.0433,-0.0207,-0.421,0.348,-0.246,0.69,0.451,0.949
CTCGACAGGTCGGTTGAGGTGAGTATACGGATAA,-0.656,0.236,-0.149,-0.718,-0.0437,0.653,-0.282,0.493,-0.539,0.905
AATACAGGGTCAATAGGCCAGAGTAGGTACGAAT,2.44,4.21,1.55,0.759,2.2,2.69,0.585,3.85,0.911,4.17
ATATGTACGTTATCGGGTCATTCAGTTTGCGCAT,1.03,2.37,1.71,1.76,1.32,3.32,7.47,3.02,0.585,1.93
ATCTCTAGGTAAAAGTTCAGTGACTCCCGAGGAT,2.54,3.69,1.46,1.46,1.59,2.36,1.59,1.97,0.841,2.39
ACAGACAGGTGAGTCAAGGTAACTCAGCTGGACG,0.393,0.646,-0.696,-0.663,-0.248,0.238,-0.645,0.569,-0.253,0.669
CCTGCTAGGTCATGTTCAGCTAATCTACAGTATG,4.06,2.94,-0.127,0.556,1.51,1.07,-0.338,1.53,-0.173,3.63
